PubChem BioAssay (Tox21)
Results filed as inconclusive are left out. A number with no mark means an inactive call. The call rests on the fitted dose curve.

Assay: p53 small molecule agonists, cell-based qHTS assay with human liver microsomes: qHTS cell viability counter screen (AID 1963579)
Details: p53RE-bla HCT-116 viability, ATP luminescence, 16 h, HLM; series mostly up to 66 µM; activity change, negative = cytotoxicity: at the top concentration
Method in brief: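 Metabolic activation used human liver microsomes and NADPH, both 0.5 mg/mL final, over 16 hours at 37 C on p53RE-bla cells (4,000/well). Cytotoxicity measured by CellTiter-Glo luminescence, 30 min at room temperature.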
Further: nearly all actives have a fitted effect of over 45% in size.
On the % scale 0 is the no-effect control and ±100 the full control effect.

Row | SMILES | activity change, negative = cytotoxicity
1 | C=CC(C)(O)CC/C=C(/C)CCC=C(C)C (stereo not drawn) | 3.7%
2 | Cc1cc(CCC(=O)OCCOCCOCCOC(=O)CCc2cc(C)c(O)c(C(C)(C)C)c2)cc(C(C)(C)C)c1O | 6.18%
3 | C1CCCC1 | 10.3%
4 | NS(=O)(=O)c1ccccc1OC(F)(F)F | 0.946%
5 | Clc1ccc2c(c1)Nc1ccccc1S2 | -0.334% [at 30.3 µM]
6 | CC(C)(O)C(=O)c1ccc(OCCO)cc1 | -13.4%
7 | C[Si](C)(C)O[Si](C)(C)O[Si](C)(C)C | -10.6%
8 | [Cl][Nd]([Cl])[Cl] | -1.16%
9 | O=C(Cn1ccnc1[N+](=O)[O-])NCc1ccccc1 | 10.2% [at 30.3 µM]
10 | O=C(O)CC(=O)O | -8.7%

Assay: p53 small molecule agonists, cell-based qHTS assay with rat liver microsomes: qHTS cell viability counter screen (AID 1963580)
Details: p53RE-bla HCT-116 + rat microsomes, ATP viability, 16 h; series mostly up to 66 µM; activity change, negative = cytotoxicity: at the top concentration
Method in brief: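 Viability is assessed in parallel with the p53 reporter read: HCT-116 p53RE-bla cells receive compounds plus rat microsomes and NADPH (0.5 mg/mL final apiece), incubate 16 h at 37 C, and then CellTiter-Glo luminescence is recorded.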

Row | SMILES | activity change, negative = cytotoxicity
11 | CCOC=C(C(=O)OCC)C(=O)OCC | 6.89%
12 | CCC(=O)OCc1ccccc1 | -18.1%
13 | O=C1CC[C@H](C(=O)N2CCCCC2)N1 | 2.32% [at 30.3 µM]
14 | C=C1CC/C=C(\C)CC[C@@H]2[C@@H]1CC2(C)C | -10.1%
15 | COc1cc(S(N)(=O)=O)cc(C(=O)O)c1OC | 13.7% [at 30.3 µM]
16 | C1COCCO1 | 0.629%
17 | CC/C=C/CCO | -7.02%
18 | CC(=O)N1CCN(c2ccc(O)cc2)CC1 | -2.91% [at 30.3 µM]
19 | Cc1ncc(CO)c(CN)c1O | -0.617% [at 30.3 µM]
20 | CC(C)(C)c1ccc(CCC=O)cc1 | 9.56%
21 | CC1=C(O)C(=O)C(C)O1 (stereo not drawn) | 3.12%
22 | CCOC(=O)[C@H](CCc1ccccc1)N[C@@H](C)C(=O)N1C(=O)N(C)C[C@H]1C(=O)O | -2.76% [at 30.3 µM]
23 | CCCCCCCCCCCCCCCCCC(=O)OCC(CC)CCCC (stereo not drawn) | -2.38%
24 | NC(=O)Cc1cccc2ccccc12 | 2.04%
25 | Cc1cnccn1 | 0.103%
26 | O=Cc1ccc(Cl)cc1 | 4.02%
27 | CCCCCCCCCCC | 1.74%
28 | CCCCOC(=O)CCS | 3.38%
29 | COc1cc(C(=S)N2CCOCC2)cc(OC)c1OC | -5.03% [at 30.3 µM]
30 | CCCC(=O)Nc1ccc(O)c(C(C)=O)c1 | 11.5% [at 30.3 µM]

Row | SMILES | activity change, negative = cytotoxicity
31 | COc1cc2c(Nc3ccc(Br)cc3F)ncnc2cc1OCC1CCN(C)CC1 | -0.0166% [at 30.3 µM]
32 | CC(=O)c1ccc2c(c1)CCCC2 | -0.885%
33 | c1cnc2cc3c(cc2n1)C1CNCC3C1 | 1.48% [at 30.3 µM]
34 | O=Cc1ccc([N+](=O)[O-])cc1 | -2.03%
35 | CCC(=O)O[C@@H]1C[C@H]2CC[C@]1(C)C2(C)C | 0%
36 | CCNc1nc(N)nc(Cl)n1 | 0.145%
37 | CN(C)CCCNCCC#N | 3.1%
38 | O=C1CCN(c2ccccc2)N1 | 9.74%
39 | O=C(O)c1ccc(OCCN2CCCCC2)cc1 | 7.47% [at 30.3 µM]
40 | C=CC(C)(O)CC/C=C(/C)CCC=C(C)C (stereo not drawn) | 6.68%
41 | Cc1cc(CCC(=O)OCCOCCOCCOC(=O)CCc2cc(C)c(O)c(C(C)(C)C)c2)cc(C(C)(C)C)c1O | 1.25%
42 | C1CCCC1 | 7.42%
43 | NS(=O)(=O)c1ccccc1OC(F)(F)F | 1.74%
44 | Clc1ccc2c(c1)Nc1ccccc1S2 | 8.49% [at 30.3 µM]
45 | CC(C)(O)C(=O)c1ccc(OCCO)cc1 | -1.13%
46 | C[Si](C)(C)O[Si](C)(C)O[Si](C)(C)C | -9.14%
47 | [Cl][Nd]([Cl])[Cl] | 0.986%
48 | O=C(Cn1ccnc1[N+](=O)[O-])NCc1ccccc1 | 2.1% [at 30.3 µM]
49 | O=C(O)CC(=O)O | 7.61%

Assay: p53 small molecule agonists, cell-based qHTS assay: qHTS cell viability counter screen (AID 1963581)
Details: p53RE-bla HCT-116 viability, ATP luminescence, 16 h; series mostly up to 66 µM; activity change, negative = cytotoxicity: at the top concentration
Method in brief: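 In the same plates used for the p53 bla reporter, HCT-116 cells given compounds for 16 h at 37 C received CellTiter-Glo; luminescence was recorded 30 min later at room temperature.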

Row | SMILES | activity change, negative = cytotoxicity
50 | CCOC=C(C(=O)OCC)C(=O)OCC | -7.01%
51 | CCC(=O)OCc1ccccc1 | -11%
52 | O=C1CC[C@H](C(=O)N2CCCCC2)N1 | -13% [at 30.3 µM]
53 | C=C1CC/C=C(\C)CC[C@@H]2[C@@H]1CC2(C)C | 5.49%
54 | COc1cc(S(N)(=O)=O)cc(C(=O)O)c1OC | 2.87% [at 30.3 µM]
55 | C1COCCO1 | -6.6%
56 | CC/C=C/CCO | -8.07%
57 | CC(=O)N1CCN(c2ccc(O)cc2)CC1 | -0.657% [at 30.3 µM]
58 | Cc1ncc(CO)c(CN)c1O | -10.6% [at 30.3 µM]
59 | CC(C)(C)c1ccc(CCC=O)cc1 | 2.5%
60 | CC1=C(O)C(=O)C(C)O1 (stereo not drawn) | -14.4%
61 | CCOC(=O)[C@H](CCc1ccccc1)N[C@@H](C)C(=O)N1C(=O)N(C)C[C@H]1C(=O)O | -2.87% [at 30.3 µM]
62 | CCCCCCCCCCCCCCCCCC(=O)OCC(CC)CCCC (stereo not drawn) | -1.89%
63 | NC(=O)Cc1cccc2ccccc12 | 13.5%
64 | Cc1cnccn1 | -12.5%
65 | O=Cc1ccc(Cl)cc1 | -9.01%
66 | CCCCCCCCCCC | 13.6%
67 | CCCCOC(=O)CCS | -6.32%
68 | COc1cc(C(=S)N2CCOCC2)cc(OC)c1OC | 12.9% [at 30.3 µM]
69 | CCCC(=O)Nc1ccc(O)c(C(C)=O)c1 | -17.3% [at 30.3 µM]

Row | SMILES | activity change, negative = cytotoxicity
70 | COc1cc2c(Nc3ccc(Br)cc3F)ncnc2cc1OCC1CCN(C)CC1 | 0.559% [at 30.3 µM]
71 | CC(=O)c1ccc2c(c1)CCCC2 | 26.8%
72 | c1cnc2cc3c(cc2n1)C1CNCC3C1 | 2.58% [at 30.3 µM]
73 | O=Cc1ccc([N+](=O)[O-])cc1 | 11.7%
74 | CCC(=O)O[C@@H]1C[C@H]2CC[C@]1(C)C2(C)C | 2.91%
75 | CCNc1nc(N)nc(Cl)n1 | 14.5%
76 | CN(C)CCCNCCC#N | -0.0336%
77 | O=C1CCN(c2ccccc2)N1 | 1.67%
78 | O=C(O)c1ccc(OCCN2CCCCC2)cc1 | -7.54% [at 30.3 µM]
79 | C=CC(C)(O)CC/C=C(/C)CCC=C(C)C (stereo not drawn) | 0.489%
80 | Cc1cc(CCC(=O)OCCOCCOCCOC(=O)CCc2cc(C)c(O)c(C(C)(C)C)c2)cc(C(C)(C)C)c1O | 1.2%
81 | C1CCCC1 | 2.06%
82 | NS(=O)(=O)c1ccccc1OC(F)(F)F | 9.69%
83 | Clc1ccc2c(c1)Nc1ccccc1S2 | 2.34% [at 30.3 µM]
84 | CC(C)(O)C(=O)c1ccc(OCCO)cc1 | -1.12%
85 | C[Si](C)(C)O[Si](C)(C)O[Si](C)(C)C | 3.79%
86 | [Cl][Nd]([Cl])[Cl] | -20.3%
87 | O=C(Cn1ccnc1[N+](=O)[O-])NCc1ccccc1 | -8.21% [at 30.3 µM]
88 | O=C(O)CC(=O)O | 17.9%
